JMJD2A Tudor inh = blocks the human JMJD2A Tudor domain | O75164 | AlphaScreen JMJD2A-Tudor / H3K4me3 peptide binding | Potency, µM (top dose mostly 114 µM), inactives show at the top dose activity change, negative = inhibition, usual class: inhibitors | hit rate 4.4% among 390,000 | AID 504339; further: on the % scale 0 is the no-effect control and ±100 the full control effect; nearly all actives have a fitted effect of over 50% in size
BAZ2B block = blocks human BAZ2B; Q9UIF8; AlphaScreen BAZ2B-H3K14Ac peptide displacement; Potency, µM (series often up to 114 µM), for inactives: at the top dose activity change, negative = inhibition, hits mostly inhibitors; hit rate 4.4% among 360,000; further: on the % scale 0 is the no-effect control and ±100 the full control effect; nearly all actives have a fitted effect of over 60% in size
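AlphaScreen luminescence quantifies BAZ2B engagement of H3K14Ac peptide; the protein and biotinylated peptide are both at 50 nM final, buffer PBS pH 7.4 with 0.01% Tween-20, all steps at room temperature.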
12-LOX inh = blocks human arachidonate 12S-lipoxygenase; hit rate 1.1% among 580,000; Potency, µM (highest dose often 108 µM), for inactives: at the highest dose activity change, negative = inhibition, hits mostly inhibitors; purified 12hLO, xylenol orange hydroperoxide absorbance; P18054; further: on the % scale 0 is the no-effect control and ±100 the full control effect
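Purified human 12hLO (150 nM final) in 25 mM Hepes, 0.01% Triton X-100, pH 7.0 was preincubated 15 min at room temperature with compound. Then 40 uM arachidonic acid was added, 30 min. Hydroperoxide was read by Fe-XO absorbance ratio 573/405 nm.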
PLK1 PBD inh = PLK1 (human) polo-box domain binding inhibition | P53350 | Plk1 PBD binding of FITC phosphopeptide, fluorescence polarization | Potency, µM, inactives show max response, negative = inhibition, most hits filed as inhibitors | hit rate 2.8% among 360,000 | AID 720504; further: series mostly up to about 57 µM; on the % scale 0 is the no-effect control and ±100 the full control effect; nearly all actives have a fitted effect of over 65% in size
G9a block = blocks human histone lysine methyltransferase G9a | Q96KQ7 | G9a H3K9 monomethylation, AlphaScreen, 2 h | Potency, µM (top dose mostly 102 µM), inactives show at the top dose activity, negative = inhibition, actives largely listed as inhibitors | hit rate 8.8% among 350,000; further: on the % scale 0 is the no-effect control and ±100 the full control effect; nearly all actives have a fitted effect of over 75% in size
Target sequence (Q96KQ7 913-1193 limits assumed): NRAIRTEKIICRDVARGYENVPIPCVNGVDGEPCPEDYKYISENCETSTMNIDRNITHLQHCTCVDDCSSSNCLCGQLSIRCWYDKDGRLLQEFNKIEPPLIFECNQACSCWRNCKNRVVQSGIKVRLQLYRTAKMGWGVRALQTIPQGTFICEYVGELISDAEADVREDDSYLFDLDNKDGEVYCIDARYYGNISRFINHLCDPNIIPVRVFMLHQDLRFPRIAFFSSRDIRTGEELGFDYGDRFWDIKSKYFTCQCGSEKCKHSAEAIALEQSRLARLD
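Quantitative HTS format: methyltransferase activity on a biotin-tagged H3K9 peptide is measured by AlphaScreen, using a rabbit anti-monomethyl-H3K9 antibody with streptavidin donor and anti-IgG acceptor beads. Final levels are 20 nM enzyme, 500 nM peptide, 20 uM SAM; 2 h RT.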
HP1b binding inh = blocks HP1-beta chromodomain binding to methylated histone tails; AlphaScreen HP1-beta / biotin-H3K9me3 peptide binding; Potency, µM (titrated, usually from 114 µM), inactives show at the highest dose activity change, negative = inhibition, hits mostly inhibitors; hit rate 0.56% among 390,000; AID 540317; further: nearly all actives have a fitted effect of over 70% in size
Target sequence (P83916 whole entry, looked up): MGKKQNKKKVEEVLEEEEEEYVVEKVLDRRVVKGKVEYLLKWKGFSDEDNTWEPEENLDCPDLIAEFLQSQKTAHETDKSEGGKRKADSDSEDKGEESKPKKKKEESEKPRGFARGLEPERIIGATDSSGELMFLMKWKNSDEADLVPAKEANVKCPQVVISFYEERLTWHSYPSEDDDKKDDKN
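Compound inhibition of the preformed complex between 50 nM HP1-beta and 50 nM biotinylated H3K9me3 peptide was read by AlphaScreen. Buffer was PBS pH 7.4 with 0.01% Tween-20. Incubations ran 30 min at room temperature, with 10 ug/mL donor/acceptor beads.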
The depositor's hits bear a star; [ ] = another dose, or the depositor's remark. Rows were chosen to be rich in hits. Some 9% of all compounds tested hit in one or more screens of this group. The call rests on the fitted dose curve; in most records, active means well fitted curve in the direction sought with a large enough effect; inconclusive means small, poorly fitted or top-dose-only effect, or another doubt; inactive means no such curve, though single readings can be large; an effect the other way counts as inactive or inconclusive. Potency means the concentration at half of the fitted maximal effect.

Screening CC(C)[C@H](NC(=O)c1ccccc1Cl)C(=O)OCC(=O)Nc1ccc(S(=O)(=O)N2CCOCC2)cc1 returned JMJD2A Tudor inh -9%, 12-LOX inh -5%, PLK1 PBD inh inconclusive and HP1b binding inh -3%.
Screening COc1ccccc1CNC(=O)Cn1c(=O)oc2ccccc21 returned JMJD2A Tudor inh -15%, BAZ2B block 0%, 12-LOX inh -16%, G9a block 5%[59 µM] and HP1b binding inh 14%.
`O=C(C1CCN(c2ncnc3c2nc2n3CCCCC2)CC1)N1CCN(c2cccc(Cl)c2)CC1` gave JMJD2A Tudor inh inconclusive, BAZ2B block 32µM*, 12-LOX inh -2%, PLK1 PBD inh -2%, G9a block 11% and HP1b binding inh 38%.
For COCCNC(=S)NN(c1ccccc1)c1ccccc1 the results were JMJD2A Tudor inh -27%, BAZ2B block -37%, 12-LOX inh -19%, PLK1 PBD inh 27µM*, G9a block 28µM* and HP1b binding inh -13%.
`Nc1ccc2nc3c(=O)n(C4CCCCC4)c(=O)[nH]c3nc2c1` gave JMJD2A Tudor inh -9%, BAZ2B block -1%, 12-LOX inh -14%, PLK1 PBD inh 5.3µM*, G9a block -3%[59 µM] and HP1b binding inh 31%.
Screening COc1cccc(NC(=O)CSc2nnc(-c3cc(C)[nH]n3)n2N)c1 returned JMJD2A Tudor inh -3%, BAZ2B block -19%, 12-LOX inh 17%, PLK1 PBD inh 2%, G9a block -4%[0.0925 µM] and HP1b binding inh 35%.
Screening NC(=S)Nc1ccccc1Br returned JMJD2A Tudor inh -4%, BAZ2B block 6%, 12-LOX inh inconclusive, PLK1 PBD inh -10% and HP1b binding inh 26%.
`O=C(Nc1cc2c(cc1Br)OCCCO2)c1ccccc1` gave JMJD2A Tudor inh 4%, BAZ2B block 14%, 12-LOX inh 1%, PLK1 PBD inh -8%, G9a block 3% and HP1b binding inh 23%.
Screening CCCN(CCC)S(=O)(=O)c1ccc(C(=O)Nc2nnc(COC)o2)cc1 returned JMJD2A Tudor inh 3%, BAZ2B block inconclusive, 12-LOX inh 6%, PLK1 PBD inh -4%, G9a block 26% and HP1b binding inh 49%.
Screening COc1ccc(-n2c(C)cc(-c3csc(NC(=O)c4ccc(S(=O)(=O)N(C)C)cc4)n3)c2C)cc1 returned JMJD2A Tudor inh -22%, BAZ2B block -1%, 12-LOX inh 20%, PLK1 PBD inh -9%, G9a block 20%[59 µM] and HP1b binding inh -1%.
CNC(=O)c1c(NC(=O)CCS(=O)(=O)c2ccc(Cl)cc2)sc2c1CCN(C(=O)OC)C2 was read as JMJD2A Tudor inh -19%, BAZ2B block -5%, 12-LOX inh -27%, PLK1 PBD inh -19%, G9a block 50µM* and HP1b binding inh 12%.
COC(=O)C1CN(S(=O)(=O)c2ccc(C)cc2)CCN1S(=O)(=O)c1ccc(C)cc1 (stereo not given) was read as JMJD2A Tudor inh 3%, BAZ2B block -7%, 12-LOX inh 0%, PLK1 PBD inh -10%, G9a block -5%[12.7 µM] and HP1b binding inh 35%.
Screening Cc1[nH]ncc1N=Cc1ccc([N+](=O)[O-])cc1 returned JMJD2A Tudor inh -33%, BAZ2B block -8%, 12-LOX inh -9%, PLK1 PBD inh 21µM*, G9a block -7% and HP1b binding inh -14%.
For COc1ccc(-c2sc3ccc(OC)cc3c2-c2ccc(OCCN3CCOCC3)cc2)cc1 the results were JMJD2A Tudor inh inconclusive, PLK1 PBD inh -13% and HP1b binding inh -11%.
For Cc1cc(C(=O)N2CCN(S(=O)(=O)c3ccccc3C#N)CC2)c(C)o1 the results were JMJD2A Tudor inh -18%, BAZ2B block -4%, 12-LOX inh -3%, PLK1 PBD inh -3%, G9a block 15%[2.33 µM] and HP1b binding inh 11%.
For O=C(N/N=C/c1ccc(N2CCOCC2)s1)c1ccc(O)cc1 the results were 12-LOX inh inconclusive and PLK1 PBD inh 1%.
`COc1ccc(CCNC(=S)NCc2ccc(Cl)c(Cl)c2)cc1OC` gave JMJD2A Tudor inh -27%, BAZ2B block inconclusive, 12-LOX inh 45µM*, PLK1 PBD inh 0%, G9a block 23%[59 µM] and HP1b binding inh -6%.
Screening CCN1C(=O)N/C(=C/c2ccc(C)o2)C1=O returned JMJD2A Tudor inh -31%, BAZ2B block -35%, 12-LOX inh -11%, PLK1 PBD inh -1%, G9a block inconclusive and HP1b binding inh 17%.
O=C(NNC(=O)C1CCCC1)c1ccccc1F was read as JMJD2A Tudor inh 6%, BAZ2B block -11%, 12-LOX inh inconclusive, PLK1 PBD inh 0%, G9a block 11% and HP1b binding inh 21%[57 µM].
CC(C)CN1CCC2(CC1)CCN(C(=O)c1ccco1)CC2 was read as 12-LOX inh 0%[57.4 µM] and G9a block -28%[12.7 µM].
`O=C(c1cccs1)N1CCN(c2ccc(F)cc2)CC1` gave JMJD2A Tudor inh 5%, BAZ2B block -4%, 12-LOX inh -24%, PLK1 PBD inh -6%, G9a block -8%[12.7 µM] and HP1b binding inh 14%.
`CCN(C(=O)c1c(OC)cccc1OC)c1nnc(-c2cccnc2)s1` gave JMJD2A Tudor inh -10%[11.4 µM], BAZ2B block 3%, 12-LOX inh 96%[57.4 µM], PLK1 PBD inh -25%, G9a block -2%[59 µM] and HP1b binding inh -12%.
`S=c1[nH]nc(Cc2cccc3ccccc23)n1-c1ccccc1` gave JMJD2A Tudor inh 79µM*, BAZ2B block -34%, 12-LOX inh inconclusive, PLK1 PBD inh -16%, G9a block inconclusive and HP1b binding inh 8%.
O=[N+]([O-])c1nn(-c2ccc(Cl)cc2)n(O)c1=NCc1ccncc1 was read as JMJD2A Tudor inh -26%, BAZ2B block inconclusive, 12-LOX inh -13%, PLK1 PBD inh -4%, G9a block 40µM* and HP1b binding inh 21%.
`Oc1ccc(N=Cc2cc(Br)c(N3CCOCC3)o2)cc1` gave JMJD2A Tudor inh inconclusive, BAZ2B block -38%, 12-LOX inh inconclusive, PLK1 PBD inh 0%, G9a block 14µM* and HP1b binding inh -17%.
`COc1ccc(OC)c(NC(=O)c2cc3sccc3n2C)c1` gave JMJD2A Tudor inh inconclusive, BAZ2B block inconclusive, 12-LOX inh -16%, PLK1 PBD inh -12%, G9a block 50µM* and HP1b binding inh -11%.
For CCC1Sc2ccc(S(=O)(=O)N3CCN(c4ccccc4)CC3)cc2NC1=O (stereo not given) the results were JMJD2A Tudor inh 13µM*, BAZ2B block -33%, 12-LOX inh -4%, PLK1 PBD inh 3.4µM*, G9a block 18µM* and HP1b binding inh -8%.
Screening COc1ccc2[nH]c(C(=O)O)c(NS(=O)(=O)c3ccc(C)c(C)c3)c2c1 returned JMJD2A Tudor inh -19%, BAZ2B block -33%, 12-LOX inh inconclusive, PLK1 PBD inh -26%, G9a block 45µM* and HP1b binding inh 50%.
For Cc1ccccc1NS(=O)(=O)c1ccc2[nH]cc(C(=O)N(C)Cc3ccco3)c(=O)c2c1 the results were JMJD2A Tudor inh inconclusive, BAZ2B block 56µM*, PLK1 PBD inh -10% and HP1b binding inh -29%.
Screening CCCCn1c(N)c(N(CCC(C)C)C(=O)C2CCCC2)c(=O)[nH]c1=O returned JMJD2A Tudor inh -5%, BAZ2B block -3%, 12-LOX inh 7%, PLK1 PBD inh 2%, G9a block 20µM* and HP1b binding inh 51%.
